The list is not random: actives were taken first. Their share in the collection is about 12%.
BAZ2B inh: qHTS Assay for Inhibitors of BAZ2B. Bromodomain adjacent to zinc finger domain protein 2B (Homo sapiens), Q9UIF8. AlphaScreen BAZ2B-H3K14Ac peptide displacement. Potency, µM (doses to about 114 µM), for the others: top-dose activity change, negative = inhibition, actives largely listed as inhibitors. 360,000 compounds, 4.4% hits. AID 504333, 2011; also: % is scaled to controls: 0 for no effect and ±100 for the full control effect; nearly all actives have a fitted effect of over 60% in size
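Inhibition is scored as reduced AlphaScreen emission. The BAZ2B/b-H3(5-23)K14Ac complex (50 nM each) in PBS pH 7.4, 0.01% Tween-20 meets compound (up to 110 uM) for 30 min at RT before bead addition.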
Sfp PPTase inh: qHTS Assay for Inhibitors of Bacillus subtilis Sfp phosphopantetheinyl transferase (PPTase); Biochemical Sfp PPTase activity, qHTS; 310,000 compounds, 3.5% hits; AID 1490, 2009; Potency, µM, without a hit: largest response in the series, negative = inhibition, actives largely listed as inhibitors; 4'-phosphopantetheinyl transferase ffp (Bacillus subtilis), Q9F4F7;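 also: the enzyme is Sfp with the accession as filed and its product quenches rhodamine fluorescence; 0% = enzyme reaction without inhibitor and -100% = no enzyme wells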
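Sfp 15 nM + cpd, 15 min RT; start w/ rhodamine-CoA 5 uM, BHQ-2-YbbR 12.5 uM (final); 50 mM Hepes pH 7.6, 10 mM MgCl2, 0.01% NP-40, 0.01% BSA; read 525/598 nm at 0 and 30 min.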
PLK1 PBD inh: qHTS for Inhibitors of PLK1-PDB (polo-like kinase 1 - polo-box domain): Primary Screen; Potency, µM, inactives show max response, negative = inhibition, hits mostly inhibitors; Plk1 PBD binding of FITC phosphopeptide, fluorescence polarization; AID 720504, 2013; Serine/threonine-protein kinase PLK1 (Homo sapiens), P53350; 360,000 compounds, 2.8% hits; also: series mostly up to about 57 µM; % is scaled to controls: 0 for no effect and ±100 for the full control effect; nearly all actives have a fitted effect of over 65% in size
HP1b chromo inh: HTS for Inhibitors of HP1-beta Chromodomain Interactions with Methylated Histone Tails | Chromobox protein homolog 1 (Homo sapiens), P83916 | AlphaScreen HP1-beta / biotin-H3K9me3 peptide binding | Potency, µM (series often up to 114 µM), for inactives: at the top dose activity change, negative = inhibition, hits mostly inhibitors | 390,000 compounds, 0.56% hits | AID 540317, 2011; also: nearly all actives have a fitted effect of over 70% in size
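HP1-beta protein (50 nM final) preincubated 30 min at room temperature with biotinylated H3(1-18)K9me3 peptide (50 nM) in PBS pH 7.4, 0.01% Tween-20, then compound added for 30 min. AlphaScreen streptavidin donor/nickel chelate acceptor beads (10 ug/mL final), 30 min dark, luminescence read.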
JMJD2A Tudor inh: qHTS Assay for Inhibitors of JMJD2A-Tudor Domain | 390,000 compounds, 4.4% hits | Lysine-specific demethylase 4A (Homo sapiens), O75164 | AID 504339, 2011 | AlphaScreen JMJD2A-Tudor / H3K4me3 peptide binding | Potency, µM (top dose mostly 114 µM), for inactives: at the top dose activity change, negative = inhibition, most hits filed as inhibitors; also: % is scaled to controls: 0 for no effect and ±100 for the full control effect; nearly all actives have a fitted effect of over 50% in size
G9a inh: qHTS Assay for Inhibitors of Histone Lysine Methyltransferase G9a; 350,000 compounds, 8.8% hits; Histone-lysine N-methyltransferase EHMT2 (Homo sapiens), Q96KQ7; Potency, µM (series often up to 102 µM), for the others: top-dose activity, negative = inhibition, hits mostly inhibitors; G9a H3K9 monomethylation, AlphaScreen, 2 h; also: % is scaled to controls: 0 for no effect and ±100 for the full control effect; nearly all actives have a fitted effect of over 75% in size
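AlphaScreen detection with an anti-monomethyl H3K9 antibody quantified product after a 2 h room-temperature reaction containing 500 nM biotinylated H3K9 peptide, 20 µM SAM and 20 nM enzyme, which had been preincubated 15 min with compound.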
Active calls of the source: *; ? = inconclusive; · = not tested or not shown; [ ] = remark or other dose. Calls follow the shape of the dose curve; as a rule, active = well fitted curve in the direction sought with a large enough effect; inconclusive = small, poorly fitted or top-dose-only effect, or another doubt; inactive = no such curve, though single readings can be large; an effect the other way counts as inactive or inconclusive. Potency is read from the fitted curve at half-maximal effect.

SMILES | BAZ2B inh | Sfp PPTase inh | PLK1 PBD inh | HP1b chromo inh | JMJD2A Tudor inh | G9a inh
Cc1nc(N)c(C#N)c(-c2ccc3c(c2)OCO3)c1C | -22% | 5% | 0% | 37% | 2% | 17%[59 µM]
CC(=O)Nc1sc(N)nc1-c1ccccc1 | 4% | ? | -10% | 12% | -28% | ?
O=C(CSc1ccc2ccccc2c1)Nc1ncccn1 | -2% | 9% | 3% | 32% | -7% | 45µM*
CCCc1cc(=O)n2nc(N3CCC(C(=O)NCc4ccco4)CC3)sc2n1 | -1% | 5% | 24µM* | -4% | 25µM* | 7%
Cc1ccc(NC(=O)CCNS(=O)(=O)c2ccc(OC(F)(F)F)cc2)c(O)c1 | -1% | 18% | -7% | 24% | -10% | 9%
N#Cc1nc(NCC2CC2)nc(Nc2ccccc2)n1 | · | · | · | · | -6% | ·
CCN(CCO)c1ncnc2c1sc1nc(C(C)C)c3c(c12)CC(C)(C)OC3 | 8% | 13% | 2% | 5% | -14% | -16%[59 µM]
Cn1nc(C(=O)Nc2c(-c3ccccc3)nc3sccn23)c2ccccc2c1=O | ? | 40µM* | 1% | 38% | -26% | -13%[59 µM]
COC(=O)c1cc2c(cc1NC(=O)c1c(C)nn(-c3ccc(C)cc3)c1-n1cccc1)OCO2 | -11% | · | · | 23% | -4% | -21%[59 µM]
Cc1nn(-c2ccc(C(=O)O)cc2)c(C)c1Cl | -22% | 15% | -8% | 47% | -3% | -33%
O=C(NCC1CCN(C(=O)c2cccc([N+](=O)[O-])c2)CC1)c1cccc([N+](=O)[O-])c1 | -1% | 9% | 1% | -14% | -9% | 0%
CNC(=S)Nc1cc(S(=O)(=O)Nc2cc(Cl)ccc2Cl)ccc1N1CCCC1 | -38% | -9% | ? | -8% | ? | 50µM*
Cc1cccc(NS(=O)(=O)c2ccc3oc(=O)c4ncn(C)c4c3c2)c1C | -7% | · | · | 25% | -12% | -12%[59 µM]
O=C(COC(=O)/C=C/c1ccccc1[N+](=O)[O-])NC1CC1 | -4% | 9% | 17µM* | -17% | ? | 13%[12.7 µM]
CC1=C(C(=O)NCc2cccc(Br)c2)C2(CCCCC2)OC1=O | 7% | · | · | 21% | -8% | -3%[59 µM]
O=C(Nc1ccc([N+](=O)[O-])cc1)c1ccccc1 | -2% | 11% | -10% | 17% | -9% | 19%[59 µM]
CCOc1ccc(CCNC(=O)c2cnc(C)cn2)cc1OCC | -5% | 15% | 3% | 24% | 10% | 31%
O=C1c2ccc([N+](=O)[O-])cc2S(=O)(=O)N1Cc1ccccc1 | ? | -7% | -8% | ? | ? | 11µM*
O=C(NC(=S)Nc1cc(-c2nc3ccccc3[nH]2)ccc1Cl)c1ccc2c(c1)OCO2 | 1% | ? | 24µM* | -19% | -14% | 45µM*
Cc1ccc(Cn2c(CN3CCC(C(=O)NCC(C)c4ccccc4)CC3)cc3ccccc32)cc1 (stereo unspecified) | -21% | · | · | 40% | -27% | -19%[59 µM]
Cc1onc(-c2c(F)cccc2Cl)c1C(=O)O/N=C(\N)c1ccc([N+](=O)[O-])o1 | ? | 11% | 1% | -4% | -32% | 40µM*
Cc1ccc2c(c1)CC1(CN2C)C(=O)OC2(CCCCC2)OC1=O | 2% | -5% | -20% | 62% | -22%[57.1 µM] | 50µM*
COc1cc(NC(=O)CCc2nnc3ccc(N4CCN(C)CC4)nn23)cc(OC)c1 | ? | 21% | -9% | 22% | -12% | 2%
COC(=O)c1sc2nc(-c3ccccc3)nc(N3CCN(C)CC3)c2c1C | ? | 50µM* | 1% | -5% | ? | ?
